The record followed here is PubChem BioAssay (Tox21).

Values without a mark were called inactive. Records with an inconclusive call do not appear. Active and inactive are the calls of the source. Unless noted, calls come from the whole dose curve; as a rule, active = well fitted curve in the direction sought with a large enough effect in the repeat runs; inconclusive = weak or mixed curves; inactive = no such curve, though single readings can be large; an effect the other way counts as inactive or inconclusive.

Assay [1] deals with Thyrotropin receptor (Homo sapiens) (UniProt P16473). Put plainly: qHTS assay to identify small molecule antagonists of the thyroid stimulating hormone receptor (TSHR) signaling pathway (AID 1259385; calls by dose curve; note: nearly all actives have a fitted effect of over 20% in size). In a few lines:
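TSHR-HEK293 cells were plated and held 18 h at 37C/5% CO2, then given compound plus Ro20-1724 and stimulated with TSH at 1.5 ng/mL final. After 30 min at room temperature, cAMP was detected with cAMP-d2/anti-cAMP-cryptate (1 h) by fluorescence.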
A general note: qHTS replaces the single test concentration by a dilution series.

A short description of assay [2]: qHTS assay to identify small molecule agonists of the estrogen receptor alpha (ER-alpha) signaling pathway in the presence of an antagonist - cell viability counter screen (AID 1259386).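 Note: series mostly up to about 92 µM; cells exposed to compounds for 22 h at 37 °C before the viability read; nearly all actives have a fitted effect of over 30% in size.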 The method in brief: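 Cell viability in VM7Luc4E2 cells (endogenous full-length ER-alpha) measured by CellTiter-Fluor fluorescence in the same wells as the luciferase screen. Cells pre-cultured 5 days in charcoal-stripped serum, then treated 22 h with compounds at 15 concentrations plus 10.0nM ICI-182,780.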

In assay [3] the target is Progesterone receptor (Homo sapiens) (UniProt P06401). Put plainly: qHTS assay to identify small molecule antagonists of the progesterone receptor (PR) signaling pathway (AID 1346795; active = well fitted inhibition curve with a large enough effect in the signal ratio in the repeat runs, not every such curve was filed as active; the % refers to the signal ratio). The method in brief:
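Antagonist mode: compounds tested against 1 nM (final) promegestone stimulation in HEK293T cells expressing PR-UAS-bla reporter, 16 hr at 37C, 5% CO2; beta-lactamase activity detected via B/G FRET substrate after 2 hr at room temperature.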

Assay [4] can be described thus: qHTS assay to identify small molecule antagonists of the progesterone receptor (PR) signaling pathway - cell viability counter screen (AID 1346798). Note: series mostly up to about 92 µM; nearly all actives have a fitted effect of over 50% in size. In a few lines:
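Counter screen for cytotoxicity: viability of PR-UAS-bla HEK293T cells was measured with CellTiter-Glo luminescence following 16 hr compound exposure in the presence of R5020.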

Assay [5] can be described thus: qHTS assay to identify small molecule agonists of the progesterone receptor (PR) signaling pathway - cell viability counter screen (AID 1346799; calls by dose curve; note: nearly all actives have a fitted effect of over 45% in size; note: potency is the fitted concentration of half-maximal effect). In a few lines:
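Cells (PR-UAS-bla HEK293T) are plated at 3,000/well in 2% charcoal-stripped FBS medium, rested 6 hr, dosed and incubated 16 hr at 37C. CellTiter-Glo is then added and luminescence measured after 30 min at room temperature.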

Assay [6] is described as follows: qHTS assay to identify small molecule agonists of the TGF-beta/Smad signaling pathway - cell viability counter screen (AID 1346829). Note: top concentration of the series differs between compounds; nearly all actives have a fitted effect of over 45% in size. In a few lines:
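Cytotoxicity counter screen: CellTiter-Glo luminescence (30 min, room temperature) measured in the SBE-bla HEK 293T reporter wells after 5 hr compound treatment at 37 C and the 2 hr substrate step.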

The nature of assay [7]: qHTS assay to identify small molecule agonists of the TGF-beta/Smad signaling pathway (AID 1346859; active = well fitted activation curve with a large enough effect in the signal ratio in the repeat runs, not every such curve was filed as active; the % refers to the signal ratio; note: series mostly up to about 77 µM). In a few lines:
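Reporter line: HEK 293T with stably integrated SBE-controlled beta-lactamase. Compound exposure lasts 5 hr at 37 C and 5% CO2; substrate loading follows for 2 hr at room temperature, with emission read at 460 and 530 nm.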

In assay [8] the target is Thyrotropin-releasing hormone receptor (Homo sapiens) (UniProt P34981). The assay is described as follows: qHTS assay to identify small molecule antagonists of the thyrotropin-releasing hormone receptor (TRHR) signaling pathway (AID 1346877; active = well fitted inhibition curve with a large enough effect in the repeat runs, not every such curve was filed as active; note: series mostly up to about 51 µM). The method in brief: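 TRHR-expressing HEK293 cells loaded with calcium dye for 2 h at 37 C; compounds pre-incubated 5 min at room temperature before TRH challenge at 1 nM final. Intracellular calcium fluorescence read kinetically for 3 min; 15 concentrations in triplicate.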

Assay [9] has the same target. The assay is described as follows: qHTS assay to identify small molecule agonists of the thyrotropin-releasing hormone receptor (TRHR) signaling pathway (AID 1346891; calls by dose curve; note: series mostly up to about 58 µM). The method in brief:
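Cells: TRHR-Hek293, seeded and incubated 18 h. Dye loading: 2 h at 37 °C. Compound added from DMSO stock by pin tool. Read-out: kinetic calcium fluorescence over 3 min.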

Assay [10] is described as follows: Human pregnane X receptor (PXR) small molecule agonists, qHTS cell viability counter screen (AID 1346977). Note: nearly all actives have a fitted effect of over 50% in size. The method in brief: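 Cytotoxicity counter screen run in the same wells as the PXR luciferase assay, using PXR-Luc HepG2 cells in charcoal-stripped serum medium. Viability: CellTiter-Fluor fluorescence after 24hr compound treatment.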
The nature of assay [11]: Caspase-3/7 induction in HepG2 cells by small molecules, qHTS assay (AID 1346978). Note: nearly all actives have a fitted effect of over 15% in size. The method in brief:
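Wild-type HepG2 cells (2,000/well) were settled 5 h at 37 C, 5% CO2, then exposed to compounds in DMSO for 17 h. Caspase-3/7 activity was read by luminescence 30 min after adding Caspase-Glo 3/7 reagent at room temperature.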

A short description of assay [12]: Caspase-3/7 induction in CHO-K1 cells by small molecules, qHTS cell viability counter screen (AID 1346979). Note: nearly all actives have a fitted effect of over 35% in size. Note: potency is the fitted concentration of half-maximal effect. In a few lines: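 Cytotoxicity counter screen run in parallel with the caspase-3/7 assay: CHO-K1 cells, 16hr compound treatment at 37C, then CellTiter-Fluor for 1hr before fluorescence reading.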
A short description of assay [13]: Caspase-3/7 induction in CHO-K1 cells by small molecules, qHTS assay (AID 1346980). Note: nearly all actives have a fitted effect of over 15% in size. In a few lines:
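Wild-type cells were seeded at 1,500 per well and settled 5 hr at 37 C, 5% CO2, then exposed to DMSO-dissolved compounds for 17 hr. Caspase-Glo 3/7 reagent was added, and luminescence was read after 30min at room temperature.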

The target of assay [14] is Nuclear receptor subfamily 1 group I member 2 (Homo sapiens) (UniProt O75469). The assay is described as follows: Human pregnane X receptor (PXR) small molecule agonists, qHTS assay (AID 1346982). Note: nearly all actives have a fitted effect of over 35% in size. Note: potency is the fitted concentration of half-maximal effect. The method in brief:
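PXR-Luc HepG2 reporter cells (CYP3A4-driven luciferase) in 5% charcoal-stripped FBS medium, plated 5 h before compound addition, then treated 24 h at 37C. Luciferase read by ONE-Glo luminescence after 30 min at room temperature.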

Assay [15] has the same target. The assay is described as follows: CYP3A4 induction through human pregnane X receptor (PXR) by small molecules, qHTS assay (AID 1346984). Note: nearly all actives have a fitted effect of over 40% in size. In a few lines: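 DPX-2 HepG2 cells carrying a PXR response element and CYP3A4-promoter luciferase construct, treated with compounds 24 hr at 37C. Then P450-Glo CYP3A4 Luciferin-IPA substrate (3uM final) for 3 hr at 37C, One-Glo added, luminescence read.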

Assay [16] has the same target. Put plainly: Human pregnane X receptor (PXR) activation by small molecules, qHTS assay (AID 1346985). Note: nearly all actives have a fitted effect of over 40% in size. Note: potency is the fitted concentration of half-maximal effect. The method in brief:
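DPX-2 cells (HepG2 co-transfected with a PXR response element and a CYP3A4-promoter luciferase construct) were seeded at 2,000 per well, rested 5 hr at 37C, then exposed to DMSO-dissolved compounds for 24 hr. Activation was read as luciferase luminescence.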

A short description of assay [17]: qHTS assay to identify small molecule antagonists of the TGF-beta/Smad signaling pathway - cell viability counter screen (AID 1346824). Note: nearly all actives have a fitted effect of over 50% in size. The method in brief:
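SBE-bla HEK 293T cells were plated overnight at 37 C, then given compounds in DMSO plus TGF-beta1 (added as 0.25 ng/mL solution) for 5 hr. After the bla read, CellTiter-Glo was added to the same wells and luminescence read after 30 min at room temperature.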

A short description of assay [18]: Caspase-3/7 induction in HepG2 cells by small molecules, qHTS cell viability counter screen (AID 1346981). Note: nearly all actives have a fitted effect of over 30% in size. Note: potency is the fitted concentration of half-maximal effect. In a few lines:
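Wild-type HepG2 cells, 2,000/well, settled 5 hr at 37 C, 5% CO2 before compound addition. Viability read by CellTiter-Fluor fluorescence, reagent added after 16 hr compound exposure, then 1 hr at 37C, in the same wells as the caspase read.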

The target in assay [19] is Nuclear receptor subfamily 1 group I member 2 (Rattus norvegicus) (UniProt Q9R1A7). Put plainly: Rat pregnane X receptor (rPXR) activation by small molecules, qHTS assay (AID 1346983). Note: nearly all actives have a fitted effect of over 20% in size. The settings on record: rPXR luciferase reporter cells, One-Glo luminescence, 24 h; stronger effect = higher value. The method in brief: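 Cell-based rPXR luciferase reporter assay, 2,000 cells per well, rested 5hr at 37 C before compound addition in DMSO, then 24 hr at 37 C. One-Glo reagent was added and luminescence read after 30 min at room temperature.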

Assay [20] concerns the target Progesterone receptor (Homo sapiens) (UniProt P06401). The assay is described as follows: qHTS assay to identify small molecule agonists of the progesterone receptor (PR) signaling pathway (AID 1346784; calls by dose curve; note: nearly all actives have a fitted effect of over 30% in size). The method in brief: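 Cells (PR-UAS-bla HEK 293T, GripTite) were plated in assay medium containing 2% charcoal-stripped FBS and incubated 6 hr. Test compounds in DMSO were added for 16 hr at 37C. FRET substrate was then loaded for 2 hr at room temperature before fluorescence reading.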
% is set by controls: 0 for no effect and ±100 for the full control effect.

Sequence of Nuclear receptor subfamily 1 group I member 2 (Rattus norvegicus) (Q9R1A7 whole entry, looked up): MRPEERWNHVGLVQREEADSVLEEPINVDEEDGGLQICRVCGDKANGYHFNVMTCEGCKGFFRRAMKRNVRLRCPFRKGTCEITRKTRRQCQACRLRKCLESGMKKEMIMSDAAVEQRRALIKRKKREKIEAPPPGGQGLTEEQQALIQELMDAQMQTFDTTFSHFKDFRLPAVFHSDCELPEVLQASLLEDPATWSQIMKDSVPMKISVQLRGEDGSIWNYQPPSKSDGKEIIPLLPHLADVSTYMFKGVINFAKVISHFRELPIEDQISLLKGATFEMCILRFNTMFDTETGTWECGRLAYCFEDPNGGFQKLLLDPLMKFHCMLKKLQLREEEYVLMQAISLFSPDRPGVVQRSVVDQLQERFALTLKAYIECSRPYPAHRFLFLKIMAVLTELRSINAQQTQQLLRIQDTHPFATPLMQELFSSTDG
Sequence of Thyrotropin-releasing hormone receptor (Homo sapiens) (P34981 whole entry, looked up): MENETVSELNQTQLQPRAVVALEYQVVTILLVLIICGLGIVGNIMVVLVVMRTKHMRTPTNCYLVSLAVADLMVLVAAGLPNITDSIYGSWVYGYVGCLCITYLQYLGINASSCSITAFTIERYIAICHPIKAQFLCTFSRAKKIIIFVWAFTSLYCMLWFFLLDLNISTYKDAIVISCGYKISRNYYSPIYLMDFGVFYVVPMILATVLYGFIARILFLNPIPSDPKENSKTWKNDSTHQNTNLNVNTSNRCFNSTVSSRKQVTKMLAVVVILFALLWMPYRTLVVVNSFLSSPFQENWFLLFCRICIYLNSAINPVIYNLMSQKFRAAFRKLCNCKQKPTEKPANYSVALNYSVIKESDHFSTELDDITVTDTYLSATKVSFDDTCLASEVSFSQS
Sequence of Nuclear receptor subfamily 1 group I member 2 (Homo sapiens) (O75469 whole entry, looked up): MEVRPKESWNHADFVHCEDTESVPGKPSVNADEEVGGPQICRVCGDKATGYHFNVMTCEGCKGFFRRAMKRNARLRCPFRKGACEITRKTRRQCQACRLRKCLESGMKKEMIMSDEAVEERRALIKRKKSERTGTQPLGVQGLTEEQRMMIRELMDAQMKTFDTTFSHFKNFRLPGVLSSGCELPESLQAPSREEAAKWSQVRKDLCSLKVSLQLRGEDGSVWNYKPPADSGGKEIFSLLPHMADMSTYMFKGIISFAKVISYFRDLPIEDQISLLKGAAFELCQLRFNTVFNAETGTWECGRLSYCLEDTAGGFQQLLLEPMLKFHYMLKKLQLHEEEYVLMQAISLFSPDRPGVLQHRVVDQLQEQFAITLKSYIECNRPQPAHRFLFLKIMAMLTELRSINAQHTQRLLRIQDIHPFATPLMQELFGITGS
Sequence of Progesterone receptor (Homo sapiens) (P06401 whole entry, looked up): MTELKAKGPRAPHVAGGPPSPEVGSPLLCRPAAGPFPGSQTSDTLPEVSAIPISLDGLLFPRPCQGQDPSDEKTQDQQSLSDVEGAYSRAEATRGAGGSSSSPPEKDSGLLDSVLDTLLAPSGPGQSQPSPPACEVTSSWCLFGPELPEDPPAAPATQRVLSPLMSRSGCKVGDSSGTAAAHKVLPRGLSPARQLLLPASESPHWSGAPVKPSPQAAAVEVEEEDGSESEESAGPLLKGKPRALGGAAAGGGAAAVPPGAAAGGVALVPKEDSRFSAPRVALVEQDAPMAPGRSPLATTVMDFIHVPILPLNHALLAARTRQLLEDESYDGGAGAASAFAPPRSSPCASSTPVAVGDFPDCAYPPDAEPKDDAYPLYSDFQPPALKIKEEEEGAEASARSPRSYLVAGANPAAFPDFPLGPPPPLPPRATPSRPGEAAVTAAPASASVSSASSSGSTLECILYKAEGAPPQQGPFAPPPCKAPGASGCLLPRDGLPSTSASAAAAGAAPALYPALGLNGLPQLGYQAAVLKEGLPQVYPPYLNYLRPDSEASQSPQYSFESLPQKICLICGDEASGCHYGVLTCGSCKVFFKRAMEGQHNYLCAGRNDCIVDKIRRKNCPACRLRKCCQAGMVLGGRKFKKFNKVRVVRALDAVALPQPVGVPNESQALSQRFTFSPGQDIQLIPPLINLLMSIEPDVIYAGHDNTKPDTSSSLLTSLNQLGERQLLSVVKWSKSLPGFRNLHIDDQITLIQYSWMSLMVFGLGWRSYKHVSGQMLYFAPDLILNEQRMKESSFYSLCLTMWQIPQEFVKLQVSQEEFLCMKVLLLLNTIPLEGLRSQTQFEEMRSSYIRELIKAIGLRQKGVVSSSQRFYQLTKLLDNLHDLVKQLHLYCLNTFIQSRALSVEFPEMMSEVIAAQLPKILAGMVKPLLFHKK
Sequence of Thyrotropin receptor (Homo sapiens) (P16473 whole entry, looked up): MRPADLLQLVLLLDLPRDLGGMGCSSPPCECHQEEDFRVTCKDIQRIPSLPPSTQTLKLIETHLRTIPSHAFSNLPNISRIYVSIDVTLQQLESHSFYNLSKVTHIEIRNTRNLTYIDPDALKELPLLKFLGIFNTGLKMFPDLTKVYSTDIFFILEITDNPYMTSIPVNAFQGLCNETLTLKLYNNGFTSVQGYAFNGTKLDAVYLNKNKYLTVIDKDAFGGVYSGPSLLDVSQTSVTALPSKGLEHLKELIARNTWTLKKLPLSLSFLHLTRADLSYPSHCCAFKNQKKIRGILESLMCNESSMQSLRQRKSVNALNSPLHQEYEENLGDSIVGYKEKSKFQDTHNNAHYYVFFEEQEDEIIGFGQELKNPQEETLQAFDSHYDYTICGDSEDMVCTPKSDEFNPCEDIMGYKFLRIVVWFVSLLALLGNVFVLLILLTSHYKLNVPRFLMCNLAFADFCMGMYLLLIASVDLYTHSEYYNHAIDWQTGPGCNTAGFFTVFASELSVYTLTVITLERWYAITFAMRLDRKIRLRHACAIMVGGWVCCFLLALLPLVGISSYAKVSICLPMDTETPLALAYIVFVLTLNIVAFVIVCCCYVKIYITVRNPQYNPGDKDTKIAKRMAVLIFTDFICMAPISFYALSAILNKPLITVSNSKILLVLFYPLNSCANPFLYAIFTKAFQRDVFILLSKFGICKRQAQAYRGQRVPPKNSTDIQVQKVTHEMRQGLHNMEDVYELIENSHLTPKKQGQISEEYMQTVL

In the case of `O=C(NCCc1c[nH]c2ccccc12)c1cccnc1`, the result in assay [1], in [6], in assay [7], in [8], in assay [9] and in assay [13] was inactive. The Potency result in assay [2], in assay [3], in assay [4], in [5], in [10] and in [11] was “inactive” in each case. Further, the Potency result in assay [12], in assay [15] and in assay [16] was “inactive” in each case. For the same compound, in [14], the Potency is 26.6 µM (active).

Regarding `CC(CC=O)CCCC(C)(C)O` (stereo not drawn), the compound was called inactive in [1], in [17], in assay [6], in assay [7] and in [13]. The Potency entry in assay [2], in assay [3], in [4], in [10], in [11] and in [12] was “inactive” each time. Also, the Potency entry in assay [18], in assay [14], in [15] and in assay [16] was “inactive” in each case. The max activation in assay [19] was -1.75%.

Regarding `CC(C)C(=O)OCc1cccc(OC(=O)[C@@H]2N3C(=O)[C@@H](NC(=O)Cc4ccccc4)[C@H]3SC2(C)C)c1`, the result in assay [1], in [6], in assay [7], in assay [8] and in [9] was inactive. Moreover, the Potency result in assay [2], in assay [3], in assay [4], in assay [5], in assay [10] and in assay [11] was “inactive” each time. For the same compound, the Potency result in assay [12], in [18] and in assay [14] was “inactive” in each case.

For the compound `NNc1nnc(NN)c2ccccc12`, the compound was classed as inactive in assay [1], in assay [17], in assay [6], in [7], in assay [8] and in assay [9]. Moreover, the call in assay [13] was inactive. Besides, the Potency entry in [4], in [10], in [11], in [12], in assay [18] and in assay [14] was “inactive” in each case. In addition, the Potency result in assay [15] and in assay [16] was “inactive” in each case.

As to `COc1ccc2c(c1OC)C(=O)O[C@@H]2[C@H]1c2c(cc3c(c2OC)OCO3)CCN1C`, the call in [1], in assay [17], in assay [6], in assay [7], in assay [8] and in [9] was inactive. Moreover, in [13], the compound was classed as inactive. For the same compound, the Potency entry in assay [20], in assay [3], in assay [4], in assay [5], in [11] and in assay [15] was “inactive” in each case. Besides, the Potency in assay [12] was 13.3 µM (active); in assay [18], 15 µM (active); in assay [14] it was 11.9 µM (active); in [16], 22.4 µM (active). Further, in assay [19], the max activation was 8.04%.

Take `O=P(O)(O)OP(=O)(O)O`: the Potency entry in [2], in assay [20], in assay [3], in [4], in assay [5] and in assay [10] was “inactive” in each case. Further, the Potency entry in assay [11], in assay [12] and in [18] was “inactive” each time. In addition, the call in assay [17], in assay [6], in assay [7], in assay [8], in [9] and in assay [13] was inactive. Besides, in assay [19], the max activation is 1.84%.

Turning to `COc1cc2c(cc1OC)[C@@H]1CC(=O)[C@@H](CC(C)C)CN1CC2`, the call in assay [1], in assay [17], in [6], in assay [7], in assay [8] and in assay [9] was inactive. Moreover, the call in [13] was inactive. The Potency result in assay [20], in [3], in [4], in [10], in assay [12] and in [18] was “inactive” in each case.

Consider `OCCCCC(O)CO` (stereo not drawn), for which the call in assay [1], in assay [17], in [6], in [7], in assay [8] and in assay [9] was inactive. For the same compound, the call in assay [13] was inactive. In addition, the Potency entry in assay [20], in assay [3], in assay [4], in [10], in assay [11] and in assay [12] was “inactive” in each case. For the same compound, the Potency entry in [18] and in [14] was “inactive” each time.

For `O=C1c2cccc3c2[C@H](CCC3)CN1[C@@H]1CN2CCC1CC2`, the compound was classed as inactive in assay [1], in assay [6], in assay [7], in assay [8] and in [9]. Further, the Potency entry in [20], in [11] and in assay [16] was “inactive” throughout. Besides, the Potency in assay [5] is 26.6 µM (active). Besides, in assay [19], the max activation was -9.35%.
